This is part of a sample that, as a whole, favours compounds with a hit. Of some 83,000 tested, about 20% had one in any assay.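 How to read the values: 0–100, growth inhibition (40 = 60% inhibited); 0, no net growth; -100 to 0, cell death (-40 = 40% of starting cells died; -100 = all dead).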 Unmarked numbers belong to inactive results. The source made the active and inactive calls. How the source made its calls: active means growth percent below 10; inactive means the rest.
Assays:
Assay in all cases: NCI-60 one-dose screen, 48 h (100 = growth as untreated, 0 = no growth, -100 = all killed)
Details in all cases: 10 µM unless noted
[1] = test system: SK-MEL-2 melanoma
[2] = test system: EKVX NSCLC
[3] = test system: SN12C renal
[4] = test system: UO-31 renal
[5] = test system: TK-10 renal
[6] = test system: ACHN renal
[7] = test system: CAKI-1 renal
[8] = test system: A498 renal
[9] = test system: CCRF-CEM leukemia
[10] = test system: MOLT-4 leukemia

| Structure (SMILES) | growth [1] | growth [2] | growth [3] | growth [4] | growth [5] | growth [6] | growth [7] | growth [8] | growth [9] | growth [10] |
| --- | --- | --- | --- | --- | --- | --- | --- | --- | --- | --- |
| O=S(=O)(c1ccccc1)n1cc2c(c1)-c1nc(Nc3ncccn3)sc1CC2 | 65.2% | 72.4% | 57.2% | 41.3% | 64.3% | 22.9% | 66.8% | 43.7% | 73.1% | 83.7% |
| CCOC(=O)n1ccn(C)c1=S | 97.8% | 100% | 105% | 80.7% | 98.6% | 99.3% | 95.4% | 115% | 98% | 103% |
| COc1cc2c(c(OC)c1OC)CCC(c1cccc(C(=O)Nc3cccc(Cl)c3)c1)O2 (stereo not given) | 58.3% | 64.2% | 50% | 40.8% | 70.4% | 65.4% | 84.8% | 6.84% (active) | 37.8% | 30.4% |
| Cc1ccccc1/C=C/C(=O)c1cccc(OCCCCOc2cccc(C(=O)/C=C/c3ccccc3C)c2)c1 | 103% | 94.6% | 90.7% | 80.7% | 101% | 101% | 86% | 86% | 104% | 94.5% |
| O=C(COc1ccc(-c2nc3cc(Cl)c(Cl)cc3[nH]2)cc1)N=Nc1c(O)[nH]c2ccc(Cl)cc12 | 90.2% | 96.8% | 74.5% | 94.4% | 91.4% | 71.8% | 76.3% | 91.3% | 24.2% | 47% |
| COc1ccc(/C=C(\C#N)n2nnc3cc(Cl)ccc32)cc1 | 26.1% | 11.4% | 11.7% | 25.9% | 25.6% | 14.6% | 32.7% | -23.5% (active) | 12.4% | 14.2% |
| Cn1cc(-c2csc(-c3c[nH]c4ccc(Br)cc34)n2)c2ccnc(Cl)c21 | 85.4% | 69.1% | 67.5% | 48.8% | 56.3% | 39.2% | 66.5% | 51.6% | 39.5% | 56.4% |
| Cc1cc(=O)n(C(=O)Nc2ccccc2Cl)c2cc(O)ccc12 | 118% | 108% | 98.5% | 76.9% | 101% | 100% | 92.3% | 109% | 93.9% | 110% |
| Cc1ccc(-c2nc(N3CCCNCC3)c3oc(-c4ccc(C)cc4)nc3n2)cc1 | 105% | 116% | 59.1% | 62.6% | -1.53% (active) | -77.1% (active) | 108% | 101% | -72.1% (active) | -66% (active) |
| CN1CCN(c2cc(Nc3cc(C4CC4)[nH]n3)nc(Nc3ccc(CC(=O)NCc4cccc(F)c4)cc3)n2)CC1 | 48.9% | 50.3% | 23.5% | 36.8% | 34.5% | 45.9% | 5.36% (active) | -28.7% (active) | 36.8% | 16% |
| CCN(CC)CCCCCNc1cc(OC(=O)c2ccc(Cl)cc2)cc2cccnc12 | 103% | 104% | 96.8% | 94.7% | 106% | 106% | 106% | 95.6% | 108% | 72.6% |
| C=C(C)[C@@H]1CC[C@]2(C(=O)N3CCOCC3)CC[C@]3(C)[C@H](CC[C@@H]4[C@@]5(C)C/C(=C/c6ccncc6)C(=O)C(C)(C)[C@@H]5CC[C@]43C)[C@@H]12 | 72.2% | 60.8% | 62.6% | 52.6% | 91% | 58.4% | 56.8% | 68.9% | 31.7% | 30.3% |
| Cn1c(I)c(C#CCO[Si](C)(C)C(C)(C)C)c(=O)[nH]c1=O | 69.2% | 105% | 114% | 25.3% | 92.7% | 99.7% | 103% | 94.5% | 5.42% (active) | -22.9% (active) |
| C=CC[Se]C(=O)Cc1c(C)n(C(=O)c2ccc(Cl)cc2)c2ccc(OC)cc12 | 8.51% (active) | -62.6% (active) | -30.4% (active) | -80% (active) | -33.5% (active) | -61% (active) | -59.3% (active) | -28.1% (active) | 10.5% | 5.11% (active) |
| COc1ccccc1NC(=O)N=Nc1c(O)[nH]c2ccccc12 | 100% | 83.9% | 93.5% | 58.7% | 118% | 93% | 73.3% | 90.7% | 89.9% | 93.4% |
| COc1cc2c(cc1OCCCN1CCN(CCCOc3cc4c(cc3OC)C(=O)N3CC(F)(F)C[C@H]3C=N4)CC1)N=C[C@@H]1CC(F)(F)CN1C2=O | 90.6% | 197% | 54.7% | 82.4% | 115% | 78.3% | 35% | 86.1% | -28.2% (active) | 26.9% |
| Cc1cc(N2CCCCC2)cc(C)c1-c1csc(NC(=O)c2ccncc2)n1 | 95.6% | 32.9% | 49.1% | 36.9% | 77.3% | 56.8% | 49.5% | 42.9% | 47.3% | 43.7% |
| CNC(=O)c1ccccc1Oc1nc(Nc2cc(OC)c(OC)c(OC)c2)ncc1Br | 1.29% (active) | 55.3% | 75.8% | 33% | 50.5% | 67.1% | 37% | -18.3% (active) | 59.5% | 68.6% |
| CN(C)CC(C)(C)C(=O)/C=C/c1ccccc1 | -74.2% [25 µM] (active) | -18.5% [25 µM] (active) | -34.1% [25 µM] (active) | -90.3% [25 µM] (active) | -9.48% [25 µM] (active) | -71.4% [25 µM] (active) | -6.22% [25 µM] (active) | -14.7% [25 µM] (active) | 2.8% [25 µM] (active) | -5.22% [25 µM] (active) |
| COc1ccc(-c2cc(-c3cc(OC)c(OC)c(OC)c3)c(C#N)c(=O)n2CCCCC(=O)NO)cc1 | 87.2% | 65.5% | 66.5% | 37.8% | 68.1% | 56.1% | 46.3% | 76.7% | 26.7% | 27.2% |
| CCOC(=O)C(=O)C(C(=O)OCC)c1ccccc1 (stereo not given) | 101% | 103% | 108% | 87.7% | 106% | 105% | 97.9% | 107% | 90.4% | 90% |
| CC(C)=CC(=O)OCC(=O)O[C@@H]1C[C@]2(C(C)C)O[C@@]1(C)[C@@H]1CC[C@@H](C)[C@H]1[C@@H]2OC(=O)/C=C/c1ccccc1 | 89% | 84.1% | 39.8% | -64.7% (active) | 95.5% | 4.57% (active) | 12.8% | -79.2% (active) | 78.4% | 79.1% |
| COC(=O)c1c(C)nc(C)c2c1C(=O)C(Br)=C(NCc1ccccc1)C2=O | 27.2% | 17% | 8.24% (active) | 46.1% | 86.6% | 36.9% | 51.8% | 88.6% | 25.5% | 13.6% |
| O=C(c1ccncc1)N1N=C(c2ccc(Cl)cc2)C[C@H]1c1cn(-c2ccccc2)nc1-c1ccccc1 | 110% | 87.2% | 86.6% | 90.1% | 109% | 70.8% | 65.4% | 102% | 78.9% | 70.8% |
| COC(=O)Nc1nc2ccc(S(=O)c3ccccc3)cc2[nH]1 (stereo not given) | 48.1% | 80% | 82.2% | 65% | 92.9% | 86.1% | 63.2% | 56.6% | 66.9% | 70.5% |
| C#CCOC(=O)/C=C/c1cn(-c2ccccc2)nc1-c1ccc(OC)cc1 | 90.4% | 93.4% | 77.3% | 54% | 91.6% | 77% | 67.6% | 81.7% | 97.5% | 75.8% |

Source: PubChem BioAssay (NCI)
